Data reported in PubChem BioAssay (NCI).
Compounds without any hit were thinned out: in the full panel of roughly 83,000, 20% have a hit.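 The endpoint reported here, percent growth, reads 100 for growth as untreated, 0 for no net growth and -100 for all cells dead.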 Calls of active or inactive are those of the source. The calls were made as follows: active = growth percent below 10; inactive = the rest.

How the values were obtained:
Test in all cases: NCI-60 one-dose screen, 48 h (100 = growth as untreated, 0 = no growth, -100 = all killed)
[1] = tested on: T-47D breast; conditions: 10 µM
[2] = tested on: BT-549 breast; conditions: 10 µM
[3] = tested on: MDA-MB-435 melanoma; conditions: 10 µM
[4] = tested on: SW-620 colon; conditions: 10 µM
[5] = tested on: MCF7 breast; conditions: 10 µM unless noted
[6] = tested on: HCT-116 colon; conditions: 10 µM
[7] = tested on: HCC-2998 colon; conditions: 10 µM
[8] = tested on: KM12 colon; conditions: 10 µM

Measured: growth

CC1(C)/C(=C\CO)C2CCC1C2 (stereo unspecified)
inactive: [1] 101% | [2] 102% | [3] 123% | [4] 106% | [5] 104% | [6] 96.8% | [7] 104% | [8] 114%

N#CC1(Nc2ccc3c4c(cccc24)CC3)CCCCC1
inactive: [1] 54.9% | [2] 96.3% | [3] 99% | [4] 110% | [5] 15.4% | [6] 108% | [7] 116% | [8] 90.1%

CC(=O)OCC1OC(OC2=C(CC=C(C)C)C(=O)c3ccccc3C2=O)C(OC(C)=O)C(OC(C)=O)C1OC(C)=O (stereo unspecified)
inactive: [4] 11.1% | [7] 77.9%
active: [1] -61.3% | [2] -6.85% | [3] -17.1% | [5] -60.2% | [6] 1.75% | [8] 5.15%

Nc1nc(N)c2cc(S(=O)(=O)c3cccc(C(F)(F)F)c3)ccc2n1
inactive: [1] 74.1% | [2] 76.8% | [3] 31.7% | [4] 25.4% | [5] 43.1% | [6] 15.6% | [7] 37.4% | [8] 53.1%

COc1ccc(/C=C/c2cccc[n+]2C)cc1
inactive: [1] 97.4% | [2] 89.8% | [3] 100% | [4] 79.9% | [5] 96% | [6] 106% | [7] 83.6% | [8] 33%

O=C(O)CCC(NC(=O)OCc1ccccc1)C(=O)O (stereo unspecified)
inactive: [1] 98.5% | [2] 119% | [3] 104% | [4] 101% | [5] 93% | [6] 111% | [7] 99.7% | [8] 105%

Cc1nc2c(ccc3ccccc32)s1
inactive: [1] 102% | [2] 109% | [3] 115% | [4] 107% | [5] 99.2% | [6] 103% | [7] 75.1% | [8] 117%

C#C[C@H]1CCCCCC1O (stereo partly specified)
inactive: [1] 95.4% | [2] 113% | [3] 109% | [4] 104% | [5] 107% | [6] 106% | [7] 102% | [8] 107%

CC1(O)CCCCC1O (stereo unspecified)
inactive: [1] 98.4% | [2] 94% | [3] 117% | [4] 104% | [5] 106% | [6] 101% | [7] 104% | [8] 115%

O=C(O)c1cc([N+](=O)[O-])ccc1Cl
inactive: [1] 99.6% | [2] 97.1% | [3] 107% | [4] 98.5% | [5] 88% | [6] 102% | [7] 97% | [8] 95%

C=CC(O)CCC (stereo unspecified)
inactive: [1] 113% | [2] 112% | [3] 90.4% | [4] 101% | [5] 95.3% | [6] 112% | [7] 113% | [8] 109%

N#Cc1c(N)sc(=S)c2c1CCCC2
inactive: [1] 95.7% | [2] 98.5% | [3] 109% | [4] 112% | [5] 93.3% | [6] 104% | [7] 106% | [8] 110%

CCCCCCCCO
inactive: [1] 105% | [2] 107% | [3] 99.3% | [4] 103% | [5] 91.8% | [6] 107% | [7] 103% | [8] 108%

CCCCCC(C)(CC(=O)O)CC(=O)O
inactive: [1] 104% | [2] 113% | [3] 107% | [4] 106% | [5] 90% | [6] 112% | [7] 113% | [8] 115%

O=C(O)CCCCNC(=O)c1ccccc1
inactive: [1] 88.2% | [2] 103% | [3] 113% | [4] 107% | [5] 101% | [6] 101% | [7] 94.3% | [8] 99%

CCOC(=O)C(O)C(O)C(=O)OCC (stereo unspecified)
inactive: [1] 98% | [2] 107% | [3] 108% | [4] 101% | [5] 107% | [6] 103% | [7] 111% | [8] 102%

CC(C)(N)COS(=O)(=O)O
inactive: [1] 108% | [2] 100% | [3] 94.6% | [4] 101% | [5] 95.5% | [6] 95.4% | [7] 112% | [8] 99.1%

COc1cccc(COC(=O)Nc2ccccc2)c1OC
inactive: [1] 93.1% | [2] 107% | [3] 91.7% | [4] 114% | [5] 97.6% | [6] 104% | [7] 102% | [8] 106%

CC1Cc2ccccc2O1 (stereo unspecified)
inactive: [1] 104% | [2] 134% | [3] 124% | [4] 111% | [5] 99.6% | [6] 112% | [7] 86.4% | [8] 107%

CC1SC(N)=NC1=O (stereo unspecified)
inactive: [1] 106% | [2] 123% | [3] 109% | [4] 112% | [5] 103% | [6] 108% | [7] 107% | [8] 110%

Oc1ccccc1-c1nnco1
inactive: [1] 82% | [2] 77.5% | [3] 91.5% | [4] 98.3% | [5] 102% | [6] 106% | [7] 104% | [8] 100%

CC(=O)NC(N)=S
inactive: [1] 124% | [2] 117% | [3] 117% | [4] 101% | [5] 86.5% | [6] 111% | [7] 100% | [8] 107%

O=[N+]([O-])c1ccc(-c2ncc(-c3ccc(Br)cc3)o2)cc1
inactive: [1] 94.7% | [2] 113% | [3] 108% | [4] 93.5% | [5] 87.4% | [6] 91.4% | [7] 88.2% | [8] 119%

c1ccc2c(N3CCCCC3)ncnc2c1
inactive: [1] 130% | [2] 90.8% | [3] 109% | [4] 98% | [5] 96.6% | [6] 88.4% | [7] 81.1% | [8] 103%

C/C(=N\NC(=O)c1ccccc1N)c1ccccc1O
inactive: [1] 25.2% | [2] 72.2% | [3] 57.8% | [4] 31.6% | [7] 67.5% | [8] 46.3%
active: [5] 5.19% | [6] 7.72%

COc1ccc(C)cc1OC
inactive: [1] 107% | [2] 114% | [3] 108% | [4] 107% | [5] 102% | [6] 105% | [7] 100% | [8] 105%

CC(=O)OCCO
inactive: [1] 109% | [2] 109% | [3] 107% | [4] 107% | [5] 96.9% | [6] 103% | [7] 111% | [8] 108%

CCOc1ccc(/C=C/C(=O)c2ccccc2)cc1
inactive: [1] 88.8% | [2] 102% | [3] 89.2% | [4] 96.4% | [5] 70.5% | [6] 83.7% | [7] 92.5% | [8] 80.2%

Cc1c(O)cccc1O
inactive: [1] 98.2% | [2] 77.1% | [3] 94.9% | [4] 99.5% | [5] 104% | [6] 103% | [7] 102% | [8] 118%

CCCCCCCCCCC1CO1 (stereo unspecified)
inactive: [1] 103% | [2] 109% | [3] 112% | [4] 106% | [5] 92.4% | [6] 102% | [7] 102% | [8] 109%

CC(C)COC(=O)COC(=O)OCCOCCOC(=O)OCC(=O)OCC(C)C
inactive: [1] 96.7% | [2] 99.2% | [3] 119% | [4] 108% | [5] 98.7% | [6] 103% | [7] 101% | [8] 104%

O=C(CCNNC(=O)c1ccncc1)NCc1ccccc1
inactive: [1] 94.4% | [2] 134% | [3] 95.7% | [4] 96% | [5] 89.9% | [6] 105% | [7] 111% | [8] 97.5%

CCCCC(=O)c1ccc(OC)cc1
inactive: [1] 110% | [2] 102% | [3] 98.7% | [4] 101% | [5] 97.6% | [6] 101% | [7] 116% | [8] 104%

N/N=C(/Cc1ccccc1)NNC(N)=S
inactive: [1] 91.6% | [2] 75.7% | [3] 92.3% | [4] 111% | [5] 89.2% | [6] 86.3% | [7] 117% | [8] 101%

O=[N+]([O-])c1ccc(N=Nc2ccccc2)cc1
inactive: [1] 87.4% | [2] 87.2% | [3] 110% | [4] 115% | [5] 109% | [6] 97.1% | [7] 104% | [8] 96.2%

CCOC(=O)C(C#N)Cc1ccccc1 (stereo unspecified)
inactive: [1] 107% | [2] 117% | [3] 109% | [4] 117% | [5] 103% | [6] 112% | [7] 118% | [8] 133%

c1ccc(/C(=N\N=C(/c2ccccc2)c2cccs2)c2cccs2)cc1
inactive: [1] 86.7% | [2] 102% | [3] 103% | [4] 98% | [5] 96% | [6] 91.9% | [7] 101% | [8] 97.1%
